The source of these data is PubChem BioAssay (NCATS).

In assay [1] the test system is HaCat. Kind of assay: Cytotoxic Profiling of Annotated Libraries Using Quantitative High-Throughput Screening (AID 1296008). Further: nearly all actives have a fitted effect of over 60% in size. The following applies: Five cell lines viability, CellTiter-Glo ATP luminescence, 48-72 h; max response: stronger effect = lower value. The method, boiled down:
(§1)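 Cytotoxicity was measured as CellTiter-Glo ATP luminescence, read after 10 min at room temperature. Compound treatment of the cells lasted 48 or 72 hr at 37 degrees Celsius in a qHTS format.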

Assay [2] deals with NIH3T3. The description is as above. The note with it: Five cell lines viability, CellTiter-Glo ATP luminescence, 48-72 h; max response: stronger effect = lower value. The method, boiled down: as §1
Assay [3] has as its system HACAT. Briefly: qHTS assay to identify novel small-molecules to repurpose for Merkel cell carcinoma treatment (AID 1296009). Further: nearly all actives have a fitted effect of over 60% in size. The note with it: MCC and control cell lines, CellTiter-Glo viability, 72 h; at 44.8 µM (top of the series) unless noted. Put shortly:
(§2)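 Cell viability, measured as CellTiter-Glo luminescence, was normalized between DMSO and no-cell wells. The cells had been exposed to 8- or 11-point compound dilutions for 72 hr at 37 degree celsius.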

Assay [4] relates to HEK293T. Described as above. The note with it: MCC and control cell lines, CellTiter-Glo viability, 72 h; at 44.8 µM (top of the series) unless noted. The method, boiled down:
as §2

Another assay relates to MCC-13. Described as above. The note with it: MCC and control cell lines, CellTiter-Glo viability, 72 h; series mostly up to 46 µM. Put shortly:
as §2

The test system of a further assay is MCC-26. The assay is described as above. The following applies: MCC and control cell lines, CellTiter-Glo viability, 72 h; series mostly up to 46 µM. Put shortly: as §2
The next assay relates to MKL-1. The description is as above. The note with it: MCC and control cell lines, CellTiter-Glo viability, 72 h; series mostly up to 46 µM. The method, boiled down: as §2
Another assay has as its system MKL-2. The description is as above. The note with it: MCC and control cell lines, CellTiter-Glo viability, 72 h; series mostly up to 46 µM. The method, boiled down:
as §2

For assay [5], the system named is NIH3T3. The assay is described as above. The following applies: MCC and control cell lines, CellTiter-Glo viability, 72 h; at 44.8 µM (top of the series) unless noted. The method, boiled down: as §2
A further assay deals with UISO. The assay is described as above. The note with it: MCC and control cell lines, CellTiter-Glo viability, 72 h; series mostly up to 46 µM. Put shortly:
as §2

A further assay has as its system WaGa. Described as above. The following applies: MCC and control cell lines, CellTiter-Glo viability, 72 h; series mostly up to 46 µM. Put shortly: as §2
The next assay deals with C33A. Kind of assay: Primary qHTS to identify gynecologic anti-cancer compounds using libraries of approved drugs and bioactive compounds (AID 1345084). Further: nearly all actives have a fitted effect of over 55% in size. The note with it: Gynecologic cancer cell panel viability, ATPlite luminescence, 48 h; series mostly up to 57.5 µM. Put shortly: (§3)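 Cell viability after 48 h drug treatment, ATPlite luminescence readout; five doses.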
For the next assay, the system named is CAOV3. The assay is described as above. The note with it: Gynecologic cancer cell panel viability, ATPlite luminescence, 48 h; series mostly up to 57.5 µM. Put shortly: as §3
Another assay relates to CASKI. Described as above. The following applies: Gynecologic cancer cell panel viability, ATPlite luminescence, 48 h; series mostly up to 57.5 µM. Put shortly:
as §3

The next assay relates to Es-2. The description is as above. The following applies: Gynecologic cancer cell panel viability, ATPlite luminescence, 48 h; series mostly up to 57.5 µM. Put shortly:
as §3

The test system of another assay is HeLa. The assay is described as above. The following applies: Gynecologic cancer cell panel viability, ATPlite luminescence, 48 h; series mostly up to 57.5 µM. The method, boiled down:
as §3

Assay [6] has as its system Hek293T. The assay is described as above. The note with it: Gynecologic cancer cell panel viability, ATPlite luminescence, 48 h, control line for the selectivity index; series mostly up to 57.5 µM. Put shortly:
as §3

The test system of another assay is JEG-3. The assay is described as above. The note with it: Gynecologic cancer cell panel viability, ATPlite luminescence, 48 h; series mostly up to 57.5 µM. The method, boiled down:
as §3

The next assay relates to OV90. The assay is described as above. The following applies: Gynecologic cancer cell panel viability, ATPlite luminescence, 48 h; series mostly up to 57.5 µM. Put shortly:
as §3

The test system of the next assay is KB-3-1. Briefly: Cytotoxic Profiling of Annotated Libraries Using Quantitative High-Throughput Screening (AID 1296008). Further: nearly all actives have a fitted effect of over 60% in size. The following applies: Five cell lines viability, CellTiter-Glo ATP luminescence, 48-72 h; max response: stronger effect = lower value. Put shortly: as §1

Structures are written as SMILES. Records with an inconclusive call do not appear. Values without a mark were called inactive. Activity calls are given as the source filed them. The call rests on the fitted dose curve; in most records, active means well fitted curve in the direction sought with a large enough effect; inconclusive means small, poorly fitted or top-dose-only effect, or another doubt; inactive means no such curve, though single readings can be large; an effect the other way counts as inactive or inconclusive.
On the % scale 0 is the no-effect control and ±100 the full control effect; potency means the concentration at half of the fitted maximal effect.

Consider `COc1cc(OC)nc(O[C@H](C(=O)O)C(OC)(c2ccccc2)c2ccccc2)n1`, for which the result in the assay on HaCat [1], with NIH3T3 [2], with HACAT [3], in the assay with HEK293T [4] and in the assay with NIH3T3 [5] was inactive. The Potency result in the assay with MCC-13, in the assay with MCC-26, in the assay on MKL-1, in the assay on MKL-2, in the assay on UISO and in the assay on WaGa was “inactive” throughout. The Potency entry in the assay on C33A, with CAOV3, with CASKI, in the assay on Es-2, in the assay with HeLa and in the assay on Hek293T [6] was “inactive” in each case. The Potency entry in the assay with JEG-3 and with OV90 was “inactive” each time.
Turning to `O=C(C1CCCCC1)N1CC(=O)N2CCCc3ccccc3C2C1` (stereo unspecified), the call in the assay with HaCat [1], in the assay with NIH3T3 [2], with HACAT [3], with HEK293T [4] and in the assay on NIH3T3 [5] was inactive. The Potency result in the assay with MCC-13, in the assay with MCC-26, with MKL-1, with MKL-2, in the assay with UISO and with WaGa was “inactive” in each case. Besides, the Potency result with C33A, with CAOV3, with CASKI, with Es-2, with HeLa and in the assay with Hek293T [6] was “inactive” each time. Besides, the Potency entry with JEG-3 and with OV90 was “inactive” each time.
`O=C(CCC1CCN(Cc2ccccc2)CC1)c1ccc2c(c1)NCCCC2`: the max response in the assay on HaCat [1] is 2.9%; with KB-3-1, -12.9%. Further, the Potency entry with MCC-13, in the assay with MCC-26, in the assay with MKL-1, in the assay with UISO, in the assay on WaGa and in the assay with C33A was “inactive” each time. The Potency result in the assay with CASKI, in the assay with Es-2, in the assay with HeLa, with Hek293T [6] and with JEG-3 was “inactive” throughout.
As for `CN1CCC(Nc2ncc3ncnc(Nc4ccc(F)c(Cl)c4)c3n2)CC1`, the Potency is 237 nM (active) in the assay on HaCat [1] and 15000 nM (active) in the assay with MKL-2. For the same compound, the max response in the assay with KB-3-1 is -0.0832%. Moreover, the Potency result in the assay with MCC-13, with MCC-26, in the assay with UISO, with CASKI, with Es-2 and in the assay with HeLa was “inactive” each time.
In the case of `CN1CC[C@H](c2c(O)cc(O)c3c(=O)cc(-c4ccccc4Cl)oc23)[C@H](O)C1`, the Potency with HaCat [1] is 750 nM (active); in the assay on KB-3-1, 1030 nM (active); with UISO it was 473 nM (active); with C33A, 1260 nM (active); with CASKI, 708 nM (active); with Es-2, 708 nM (active). In the assay with HeLa, the Potency is 794 nM (active). Besides, the Potency entry in the assay with JEG-3 was “inactive”.
As to `COC(=O)c1cc(Cl)ccc1OC`, the result in the assay on HaCat [1], with NIH3T3 [2], in the assay on HACAT [3], in the assay with HEK293T [4] and in the assay on NIH3T3 [5] was inactive. In addition, the Potency result in the assay with MCC-13, with MCC-26, in the assay with MKL-1, with MKL-2, in the assay with UISO and with WaGa was “inactive” each time. Further, the Potency entry in the assay with C33A, in the assay with CAOV3, in the assay on CASKI, in the assay on Es-2, in the assay with HeLa and in the assay on Hek293T [6] was “inactive” each time. In addition, the Potency entry in the assay on JEG-3 and in the assay on OV90 was “inactive” in each case.
On to `O=C(NO)c1ccccc1`, for which the max response in the assay on HaCat [1] was 4.14%; in the assay on KB-3-1 it was -12.1%; with NIH3T3 [2], -4.92%. Moreover, the Potency result in the assay on MCC-13, in the assay with MCC-26, with MKL-1, in the assay on UISO, in the assay on C33A and in the assay on CAOV3 was “inactive” throughout. For the same compound, the Potency result in the assay with CASKI, in the assay with Es-2, with HeLa, with Hek293T [6], in the assay on JEG-3 and in the assay with OV90 was “inactive” throughout. Besides, in the assay with WaGa, the Potency was 32600 nM (active).
As for `CC(C)(c1ccc(O)cc1)c1ccc(O)cc1`, the max response in the assay with HaCat [1] was -13.2%; in the assay on KB-3-1, -17.4%. In addition, the Potency entry in the assay on MCC-13, in the assay with MCC-26, with MKL-1, with MKL-2, in the assay with C33A and in the assay on CAOV3 was “inactive” throughout. Besides, the Potency result with CASKI, in the assay with Es-2, with HeLa, in the assay with Hek293T [6] and in the assay on JEG-3 was “inactive” in each case.
In the case of `CCCCNc1ccc(C(=O)OCCN(CC)CC)cc1`, the max response with HaCat [1] was -28.3%; with KB-3-1, -0.138%. For the same compound, the Potency result in the assay with MCC-13, in the assay on MCC-26, in the assay with MKL-1, in the assay with MKL-2, in the assay on UISO and in the assay with WaGa was “inactive” in each case. In addition, the Potency result in the assay on C33A, with CAOV3, in the assay on Es-2, in the assay on HeLa, with Hek293T [6] and with JEG-3 was “inactive” each time. The Potency result in the assay on OV90 was “inactive”.
